In PubChem BioAssay AID1159580 (chemical genetic matrix, 2015):
Among all 5,500 compounds or so, about 2,000 (36%) were called active. Another 18% or so got no clear call; they are omitted. Rule as the data show it: active = normalized growth mostly below about 0.91 (no sharp cut-off); inconclusive = no clear call, values can overlap the other calls; inactive = mostly above about 0.92. Some of the results follow.

Test: chemical genetic growth profiling, strain panel (AID 1159580);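 also: tested at 20 µM; growth read once vehicle control cultures reached saturation at 30 °C; 1 = growth at the plate median or of vehicle wells; lower values mean less growth of the strain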
Conditions: S. cerevisiae deletion strains, growth OD

Measured: normalized growth

COc1cc(-c2oc3cc(O)ccc3c(=O)c2O)ccc1O
inactive: locus YAL030W, strain snc1, active compounds read low 0.977 | locus YBL061C, strain skt5, active compounds read low 0.926 | locus YBR009C, strain hhf1, active compounds read low 0.925 | locus YBR171W, strain sec66, active compounds read low 1 | locus YCL011C, strain gbp2, active compounds read low 0.942 | locus YCL016C, strain dcc1, active compounds read low 0.961 | locus YCL061C, strain MRC1, active compounds read low 0.993 | locus YCL069W, strain vba3, active compounds read low 0.987 | locus YCR088W, strain abp1, active compounds read low 1.02 | locus YDL005C, strain med2, active compounds read low 1.03 | locus YDL040C, strain nat1, active compounds read low 1.01 | locus YDR001C, strain nth1, active compounds read low 1.02 | locus YDR159W, strain sac3, active compounds read low 1.06 | locus YDR297W, strain sur2, active compounds read low 0.958 | locus YDR335W, strain msn5, active compounds read low 0.971 | locus YDR392W, strain spt3, active compounds read low 0.868 | locus YEL003W, strain gim4, active compounds read low 0.961 | locus YEL037C, strain rad23, active compounds read low 0.972 | locus YEL061C, strain CIN8 (second series), active compounds read low 1 | locus YER016W, strain bim1, active compounds read low 0.986 | locus YER111C, strain swi4, active compounds read low 0.979 | locus YER155C, strain BEM2 (second series), active compounds read low 0.977 | locus YFR010W, strain ubp6, active compounds read low 0.906 | locus YGL167C, strain pmr1, active compounds read low 0.995 | locus YGL227W, strain vid30, active compounds read low 1.04 | locus YGL240W, strain doc1, active compounds read low 1.04 | locus YJL092W, strain hpr5, active compounds read low 1.01 | locus YJL095W, strain BCK1 (second series), active compounds read low 0.967 | locus YJL115W, strain asf1, active compounds read low 1.01 | locus YJL129C, strain trk1, active compounds read low 0.911 | locus YJL154C, strain vps35, active compounds read low 1 | locus YKL160W, strain elf1, active compounds read low 0.912 | locus YKR026C, strain gcn3, active compounds read low 1.02 | locus YKR091W, strain srl3, active compounds read low 1 | locus YLL001W, strain dnm1, active compounds read low 0.959 | locus YLL026W, active compounds read low 0.954 | locus YLL041C, strain sdh2, active compounds read low 0.994 | locus YLR258W, strain gsy2, active compounds read low 0.935 | locus YLR320W, strain mms22, active compounds read low 0.9 | locus YLR342W, strain FKS1, active compounds read low 0.966 | locus YLR370C, strain arc18, active compounds read low 0.96 | locus YLR384C, strain iki3, active compounds read low 0.987 | locus YML120C, strain ndi1, active compounds read low 0.975 | locus YMR125W, strain sto1, active compounds read low 1.11 | locus YMR129W, active compounds read low 0.998 | locus YMR205C, strain PFK2, active compounds read low 0.926 | locus YNL071W, strain lat1, active compounds read low 0.96 | locus YNL248C, strain rpa49, active compounds read low 0.968 | locus YNL322C, strain KRE1 (second series), active compounds read low 1.03 | locus YNR049C, strain mso1, active compounds read low 1 | locus YOR001W, strain rrp6, active compounds read low 0.917 | locus YOR080W, strain dia2, active compounds read low 1 | locus YOR265W, strain rbl2, active compounds read low 0.968 | locus YOR290C, strain snf2, active compounds read low 0.888 | locus YPL078C, strain atp4, active compounds read low 0.927 | locus YPL106C, strain sse1, active compounds read low 0.935 | locus YPL240C, strain hsp82, active compounds read low 0.972
active: locus YAL021C, strain ccr4, active compounds read low 0.743 | locus YAL026C, strain drs2, active compounds read low 0.873 | locus YBR023C, strain chs3, active compounds read low 0.861 | locus YBR231C, strain swc5, active compounds read low 0.826 | locus YBR279W, strain paf1, active compounds read low 0.853 | locus YDR069C, strain doa4, active compounds read low 0.774 | locus YDR137W, strain rgp1, active compounds read low 0.763 | locus YDR195W, strain ref2 1.18 [resistant] | locus YDR334W, strain swr1, active compounds read low 0.887 | locus YER015W, strain faa2, active compounds read low 0.859 | locus YGL173C, strain kem1, active compounds read low 0.86 | locus YGL253W, strain hxk2, active compounds read low 0.833 | locus YHR013C, strain ard1, active compounds read low 0.814 | locus YHR027C, strain rpn1, active compounds read low 0.788 | locus YHR142W, strain chs7, active compounds read low 0.827 | locus YJL164C, strain tpk1, active compounds read low 0.829 | locus YJL166W, strain qcr8, active compounds read low 0.895 | locus YJL187C, strain SWE1, active compounds read low 0.885 | locus YLR027C, strain aat2, active compounds read low 0.902 | locus YLR221C, strain rsa3, active compounds read low 0.899 | locus YLR262C, strain YPT6 (second series), active compounds read low 0.748 | locus YLR357W, strain rsc2, active compounds read low 0.8 | locus YMR058W, strain fet3, active compounds read low 0.306 | locus YMR231W, strain pep5, active compounds read low 0.906 | locus YNL209W, strain ssb2, active compounds read low 0.647 | locus YOR070C, strain gyp1, active compounds read low 0.873 | locus YOR083W, strain WHI5, active compounds read low 0.85 | locus YOR106W, strain vam3, active compounds read low 0.567 | locus YOR270C, strain vph1, active compounds read low 0.542 | locus YPL051W, strain arl3, active compounds read low 0.744
